Screening results as filed in PubChem BioAssay.
Pf Dd2 growth – qHTS Primary assay for Inhibitors of Plasmodium falciparum Dd2 growth in vitro. P. falciparum Dd2 growth, SYBR Green, 72 h. Potency, µM (series often up to 28.9 µM), usual class: inhibitors. 4.3% of 120,000 active; active means well fitted inhibition curve with a large enough effect; further: nearly all actives have a fitted effect of over 65% in size
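Infected erythrocytes (Dd2, 0.3% parasitemia, 2.5% hematocrit final) are added to compound in RPMI-1640/Albumax II medium, grown 72 h at 37C in low oxygen, then lysed with saponin/Triton-X containing SYBR Green and read by fluorescence.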
Numbers stand for hits; – = inactive. The full list was thinned out, with hits kept by preference.

SMILES | Pf Dd2 growth
COCCNS(=O)(=O)c1cc(C(=O)O)cc(-c2cccc(C(C)N(C)C)c2)c1 (centres undefined) | –
CCc1ccc(NS(=O)(=O)c2ccc3[nH]cc(C(=O)NCCc4ccccc4)c(=O)c3c2)cc1 | –
CC(c1ccc(F)cc1)N1Cc2cc(NC(=O)Cc3cccs3)ccc2OCC1=O (centres undefined) | –
CCN(C(=O)c1cc2c(Cl)nc3ccc(C)cc3c2s1)c1cc(OC)ccc1OC | 8.9µM
CCN1c2cc(C(=O)Nc3cccc(C(C)C)c3)ccc2C(=O)N2CCCCCC21 (centres undefined) | –
COCC(=O)N1CCCC(C(=O)NCCc2noc(C3CCCC3)n2)C1 (centres undefined) | –
COc1ccc(N2CCN(c3nc(C(=O)NCc4ccccc4C)cs3)CC2)cc1 | 8.91µM
CCOC(=O)c1c(C)oc2nc(C)nc(NC(C)c3ccccc3)c12 (centres undefined) | 10µM
CN1CCC(N2CCOC[C@H]2c2ncc(C(C)(C)C)[nH]2)CC1 | –
Cc1cc(-c2ccnc(-c3nnc(C)n3-c3ccccc3)c2)ccn1 | –
CC(=O)N1CC2(Cc3ccccc31)CN(C(=O)c1ccccc1)C2 | –
CC(C)c1noc(C2CCCN(C(=O)NC(C)(C)C)CCC(=O)NCC2)n1 (centres undefined) | –
COc1ccc(-c2nn3c(-c4ccccc4C)nnc3c3ccccc23)cc1 | 11µM
COc1ccc(Cn2c(C(=O)O)c(CNC3CCCCC3)c3ccc(C)cc32)cc1 | –
Cc1ccc(N2CCN(S(=O)(=O)c3ccc4[nH]c5c(c4c3)CCCCC5)CC2)c(C)c1 | –
CCc1ccc(-n2nc(C)c3c(C(=O)N4CCN(c5cccc(Cl)c5)CC4)cc(C)nc32)cc1 | 11.2µM
O=C(c1ccc(Cl)cc1)N1CC2(CCCN2Cc2ccc(C(F)(F)F)cc2)Cc2ccccc21 (centres undefined) | 10µM
Oc1ccc(-c2nc(C3CC3)nc3c2CCN(Cc2ccccn2)CC3)cc1 | –
O=C(CCC1CCCN(S(=O)(=O)c2ccccc2)C1)NC1CC1 (centres undefined) | –
CC(C)CCNC1(Cc2cc(CN3CCOCC3)on2)COC1 | –
COc1cccc(C(=O)N2CCc3cc(OC)c(OC)cc3C2COc2ccc3c(C)cc(=O)oc3c2)c1 (centres undefined) | 8.9µM
COc1ccc(-c2nc3cc(C)ccn3c2NC(=O)c2ccc(C)c(C)c2)cc1 | –
CCCNC(=O)C1COC2(CCN(C(=O)C3CCC3)CC2)N1C(=O)c1ccc(OC)cc1 (centres undefined) | –
COc1ccc(NC2CCCN(C(=O)c3cn(CCCN)nn3)C2)cc1 (centres undefined) | –
COc1cc(CNCCCO)ccc1OCC(O)CN1CCSCC1 (centres undefined) | –
SMILES | Pf Dd2 growth
COc1cc(OC)c(NC(=O)Cn2nc3n(c2=O)CCCC3)cc1Cl | –
COc1ncccc1-c1ccnc(-c2nnc(C)n2Cc2ccccc2)c1 | –
CCCNC(=O)N1CCC(n2c(C)cnc2C2CCOCC2)CC1 | –
COc1ccc2cc(C(=O)N3CCC(Cc4ccc(C(=O)NC5CC5)cc4)CC3)[nH]c2c1 | 4.5µM
Cc1ccc(Cn2c(CN3CCC(C(=O)NCC(C)c4ccccc4)CC3)cc3ccccc32)cc1 (centres undefined) | –
COCC(=O)N[C@H]1CCN(C(=O)COC)[C@H](C(=O)N[C@H](Cc2ccccc2)C(N)=O)C1 | –
Cn1c(Cn2cccn2)nnc1C1CCN(C(=O)N2CCOCC2)CC1 | –
COc1ccc(Nc2ncc(-c3cccnc3)c3c2OCC3)cc1 | –
COC(=O)c1ccc2c(c1)sc(=NC(=O)c1ccc(S(=O)(=O)N3CCCCC3)cc1)n2C | –
Cc1ccc(C(=O)N2CCC([C@@H]3CNC[C@H]3CO)CC2)cc1C | –
COc1ccc(-c2noc(CC3CCN(C(=O)COc4cccc(C)c4)CC3)n2)cc1 | –
Cc1cccc(C(=O)N2CCc3cc(CNS(=O)(=O)c4cccs4)ccc32)c1 | –
CN(C)C(=O)N1CCN(C2CCNCC2)C(=O)C1 | –
CNc1nc(N2C[C@H]3CN(CCCOC)C[C@@]3(C(=O)O)C2)ncc1F | –
O=C(Cc1c[nH]c2ncc(-c3cccc(OC(F)(F)F)c3)cc12)NCc1cccnc1 | 4µM
CC(=O)c1ccc(NC(=O)N[C@H]2C[C@@](O)(C(=O)N[C@H](Cc3ccccc3)C(N)=O)C[C@@H](O)[C@@H]2O)cc1 | –
COCCN1CCCCCC(O)c2cc(C(=O)NCCCN(C)C)ccc21 (centres undefined) | –
O=C(c1ccn[nH]1)N1C[C@@H](COc2cccnc2)[C@H](c2ccncc2)C1 | –
Cc1cnc(CNCC2(O)CNCCOC2)cn1 (centres undefined) | –
CC(C)(C)OC(=O)N1CCC(c2c(C(=O)N3CCOCC3)cnn2-c2ccccc2Cl)CC1 | –
c1ccc(Nc2cnc3ccc(N4CCOCC4)nn23)cc1 | –
COc1ccccc1C1C=C(c2ccc(C(C)C)cc2)Nc2nnnn21 (centres undefined) | –
COC[C@@H]1CN(S(=O)(=O)c2ccc(F)cc2)C[C@H]1c1nc(C)no1 | –
O=C(Nc1cc(F)cc(F)c1)N1CCC(Oc2ncccc2C(=O)N2CCCCC2)C1 (centres undefined) | –
COCCNc1nc2c(S(=O)(=O)c3ccc(C)c(C)c3)nnn2c2ccc(Cl)cc12 | –
SMILES | Pf Dd2 growth
CCS(=O)(=O)N1C[C@@H]2CN(c3nccc(NC)n3)C[C@]2(C(=O)O)C1 | –
COCCn1c(CN2CCn3nc(C#N)cc3C2)nnc1C1CC(N)C1 (centres undefined) | –
O=C(Nc1ccc(Cl)c(-c2nc3cc(Cl)ccc3o2)c1)c1cc2ccccc2o1 | –
C=CCS(=O)(=O)NCc1cccnc1N1CCN(c2ccccc2OC)CC1 | –
CN(C)S(=O)(=O)N1CCOc2ccc(CCC(=O)NCC3CC3)cc2C1 | –
COc1ccc(-c2nc(C3CC3)nc3c2CN(S(=O)(=O)c2cccc(OC)c2)CC3)cc1 | –
CS(=O)(=O)c1ccc(CN2CCOC[C@H]2c2ncc(-c3ccc(F)cc3F)[nH]2)cc1 | –
Cc1cnc(CC2CCN(S(=O)(=O)Cc3ccccc3)C2)n1C(C)C (centres undefined) | 4.5µM
CCN(C)c1ccnc(N2CC[C@@H]3C[C@H](N4CCOCC4)CC[C@@]3(COC)C2)n1 | 8.9µM
Cc1ccc(-c2ccc3nnc(CNC(=O)c4cnccn4)n3n2)cc1 | –
CCOC(=O)C1(Cc2ccccc2F)CCCN(C(=O)CCN2CCCCC2=O)C1 (centres undefined) | –
CCC(C)(C)C(=O)N1CCn2c(nnc2[C@@H]2C[C@@H](O)CN2Cc2ccccc2)C1 | –
COc1cc(F)cc(-c2cnc3[nH]cc(CC(=O)NCc4cccnc4)c3c2)c1 | –
COc1ccc(-c2noc(-c3cccn3CC(=O)NCc3ccc(F)cc3Cl)n2)cc1F | –
COCC1CN(C(C)=O)CC12CCN(Cc1c[nH]c3ccccc13)CC2 (centres undefined) | –
Cc1ccc(Cl)cc1Nc1nn2c(=O)c3ccc(C(=O)NC(C)c4ccccc4)cc3nc2s1 (centres undefined) | 7.94µM
Cc1nn2c(c1-c1ccccc1C(C)C)N(C(=O)C1CCOCC1)CCC2 | –
